The supplement of paper PMC13380429

Columns and labels:
[1] = system: Vero E6 infected with SARS-CoV-2; experiment: morphology score (similarity to uninfected cells); higher = more like uninfected cells; conditions: 24 h
[2] = system: Vero E6 infected with SARS-CoV-2; experiment: SARS-CoV-2 infection rate relative to infected DMSO; higher = more infection, active = 60 or less; conditions: 24 h

Row | SMILES | morphology score [1] | SARS-CoV-2 infection rate [2]
1 | CN(C)C[C@H](O)Cn1c2ccc(Br)cc2c2cc(Br)ccc21 (racemic) [wiskostatin] (0.833333 µM) | 0.146 | 110% (inactive)
2 | CC(C)Oc1ccc(-c2nc(-c3cccc4c3CC[C@@H]4NCCO)no2)cc1C#N [ozanimod] (0.833333 µM) | 0.262 | 101% (inactive)
3 | Cc1cc(Nc2nc(N[C@@H](C)c3ccc(F)cc3)c(C#N)cc2F)n[nH]1 (10 µM) | -0.0459 | 110% (inactive)
4 | C[C@]12CC[C@@H]3c4ccc(O)cc4CC[C@H]3[C@@H]1CCC2=O [estrone] (10 µM) | -0.145 | 108% (inactive)
5 | CN1CCCN=C1COC(=O)C(O)(c1ccccc1)C1CCCCC1 (stereo unspecified) [oxyphencyclimine] (10 µM) | 0.0243 | 101% (inactive)
6 | COc1ccc(CC(=O)NC(/N=C(\NC#N)Nc2cccc3ncccc23)C(C)(C)C)cc1OC (stereo unspecified) (10 µM) | 0.297 | 97% (inactive)
7 | CN(C)c1nc(N(C)C)nc(N(C)C)n1 [altretamine] (10 µM) | -0.171 | 114% (inactive)
8 | CO[C@@]1(NC(=O)C(C(=O)O)c2ccc(O)cc2)C(=O)N2C(C(=O)O)=C(CSc3nnnn3C)CO[C@@H]21 (stereo partly specified) [moxalactam] (10 µM) | -0.0497 | 110% (inactive)
9 | CC(C)NC[C@@H](O)c1ccc(O)c(O)c1 (racemic) [isoprenaline] (0.833333 µM) | 0.241 | 100% (inactive)
10 | O=C1CC[C@@H](C(=O)N2CSC[C@H]2C(=O)O)N1 [pidotimod] (10 µM) | -0.145 | 116% (inactive)
11 | NCCc1c[nH]cn1 [histamine] (10 µM) | -0.112 | 114% (inactive)
12 | COc1cccc(OC)c1C(=O)N[C@@H]1C(=O)N2[C@@H]1SC(C)(C)[C@@H]2C(=O)O [methicillin] (10 µM) | -0.0574 | 112% (inactive)
13 | Cc1cccn2c(=O)c(-c3nnn[nH]3)cnc12 [pemirolast] (10 µM) | 0.106 | 94.5% (inactive)
14 | Clc1cccc(C(c2ccc3[nH]cnc3c2)n2ccnc2)c1 (stereo unspecified) [liarozole] (10 µM) | 0.138 | 98% (inactive)
15 | COc1ccnc2[nH]cc(C(=O)C(=O)N3CCN(C(=O)c4ccccc4)C[C@H]3C)c12 (10 µM) | -0.0708 | 99% (inactive)
16 | CN1CCN(c2nc(C3=C(c4c[nH]c5ccccc45)C(=O)NC3=O)c3ccccc3n2)CC1 [sotrastaurin] (10 µM) | 0.0619 | 119% (inactive)
17 | CC1(C)CCC[C@]2(C)[C@H]3CC(=O)O[C@]3(C)CC[C@@H]12 [Sclareolide (Norambreinolide)] (10 µM) | 0.184 | 106% (inactive)
18 | C[C@@H]([C@@H](O)c1ccc(O)cc1)N1CCC(O)(c2ccccc2)CC1 [traxoprodil] (10 µM) | -0.037 | 108% (inactive)
19 | Fc1ccc([C@@H]2CCNC[C@H]2COc2ccc3c(c2)OCO3)cc1 [paroxetine] (10 µM) | -0.0761 | 117% (inactive)
20 | CCOc1ccccc1C(=O)O [2-ethoxybenzoic-acid] (10 µM) | 0.0437 | 115% (inactive)
21 | Cn1nnc(-c2ccc(-c3ccc(N4C[C@H](COP(=O)(O)O)OC4=O)cc3F)cn2)n1 [tedizolid-phosphate] (10 µM) | 0.194 | 88% (inactive)
22 | NC(=O)C(c1ccccc1)(c1ccccc1)[C@@H]1CCN(CCc2ccc3c(c2)CCO3)C1 [darifenacin] (10 µM) | -0.025 | 106% (inactive)
23 | CN(C)Cc1c(C(=O)NCCOc2ccc(C(=O)NO)cc2)oc2ccccc12 (10 µM) | -0.197 | 96.5% (inactive)
24 | N[C@@H](CCC(=O)N[C@@H](CSN=O)C(=O)NCC(=O)O)C(=O)O [S-nitrosoglutathione] (10 µM) | 0.164 | 104% (inactive)
25 | O=C(O)c1ccccc1Nc1cccc(C(F)(F)F)c1 [flufenamic-acid] (10 µM) | 0.156 | 99.5% (inactive)
26 | Cc1nc2c(O)cccc2c(=O)[nH]1 (10 µM) | -0.0261 | 114% (inactive)
27 | c1ccc(CNCc2ccc(CN3CCCNCCNCCCNCC3)cc2)nc1 (10 µM) | 0.129 | 100% (inactive)
28 | CC#C[C@]1(O)CC[C@H]2[C@@H]3CCC4=CC(=O)CCC4=C3[C@@H](c3ccc(N(C)C)cc3)C[C@@]21C [mifepristone] (10 µM) | 0.443 | 65.5% (inactive)
